# Results from PubChem BioAssay (NCATS).
# Inconclusive results are not listed. Activity calls are given as the source filed them. Unless noted, calls follow the shape of the dose curve; as a rule, active = well fitted curve in the direction sought with a large enough effect; inconclusive = small, poorly fitted or top-dose-only effect, or another doubt; inactive = no such curve, though single readings can be large; an effect the other way counts as inactive or inconclusive.
# Legend:
# [1] = biological target: Cytochrome P450 3A4 (Homo sapiens) (UniProt P08684); test: qHTS Assay for Inhibitors and Substrates of Cytochrome P450 3A4 (AID 884); also: nearly all actives have a fitted effect of over 50% in size; also: potency is read from the fitted curve at half-maximal effect
# Chain of Cytochrome P450 3A4 (Homo sapiens) (P08684 whole entry, looked up): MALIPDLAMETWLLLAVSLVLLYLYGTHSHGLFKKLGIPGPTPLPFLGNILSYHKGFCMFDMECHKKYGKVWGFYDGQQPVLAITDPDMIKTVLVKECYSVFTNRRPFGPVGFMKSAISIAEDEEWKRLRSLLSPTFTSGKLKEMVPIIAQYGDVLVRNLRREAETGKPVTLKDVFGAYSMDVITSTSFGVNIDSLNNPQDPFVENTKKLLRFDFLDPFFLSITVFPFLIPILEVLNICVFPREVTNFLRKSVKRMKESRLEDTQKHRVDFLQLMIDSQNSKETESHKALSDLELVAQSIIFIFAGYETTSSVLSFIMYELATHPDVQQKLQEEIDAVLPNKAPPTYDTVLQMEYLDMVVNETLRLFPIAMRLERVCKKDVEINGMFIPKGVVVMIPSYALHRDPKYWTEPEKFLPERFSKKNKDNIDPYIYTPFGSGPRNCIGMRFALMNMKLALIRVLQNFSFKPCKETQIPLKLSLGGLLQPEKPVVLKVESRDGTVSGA
# Procedure, shortened: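 Luminescent readout of luciferin produced by CYP3A4 (20 nM) dealkylation of Luciferin-PPXE, 25 uM (its KM). NADPH-driven reaction ran 60 min at RT after 10 min compound preincubation; data scaled to 57 uM ketoconazole as 100% inhibition.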
# [2] = biological target: Cytochrome P450 3A4 (Homo sapiens) (UniProt P08684); test: qHTS Assay for Activators of Cytochrome P450 3A4 (AID 885); also: nearly all actives have a fitted effect of over 65% in size
# Procedure, shortened: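 Human CYP3A4 dealkylates Luciferin-PPXE to luciferin, which luciferase detection converts to light. Substrate was at its KM (25uM), buffer 200mM KPO4, reaction 60 min at RT.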
# [3] = Confirmation and Secondary Assay for Modulators of Hemoglobin Beta Chain Splicing at IVS2 654 locus (AID 910);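 also: HeLa cells stably carrying EGFP split by mutant beta-globin IVS2-654 intron; % of control where 0% means no effect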
# Procedure, shortened: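 HeLa cells stably expressing EGFP interrupted by β-globin IVS2-654 intron, seeded overnight in Opti-MEM/2% FCS, then treated 2 days at 37 °C. Restored splicing read as total peak GFP intensity per well by laser scanning cytometry (488 nm excitation, 500–520 nm emission); 500 nM antisense PNA as control.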
# [4] = Confirmation and Secondary Assay for Modulators of Hemoglobin Beta Chain Splicing at IVS2 705 locus (AID 930);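 also: HeLa cells stably expressing the EGFP-705 splicing reporter; GFP fluorescence per well restored by corrected splicing of the IVS2-705 intron in EGFP; % of control where 0% means no effect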
# Procedure, shortened: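 HeLa IVS2-705 EGFP reporter cells, 500/well, compound 2 d at 37C; correct splicing yields fluorescent EGFP. Control: 500 nM antisense PNA. Read-out: total peak GFP intensity.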
# [5] = qHTS Assay for Lipid Storage Modulators (AID 1519; calls by dose curve); conditions: Drosophila S3 cells, BODIPY lipid droplet/cell ratio, laser cytometry, cells loaded with oleic acid; for activity change, negative = inhibition: at 57.5 µM (top of the series)
# Procedure, shortened: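 Cells seeded at 5,000 per well were treated with compounds over a concentration series and loaded with oleic acid (400 uM, as added). Lipid droplet fluorescence (488 nm excitation, 500-530 nm channel) was read by laser-scanning cytometry and normalized to 20 uM Triacsin C.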
# [6] = biological target: Ubiquitin carboxyl-terminal hydrolase 1 (Homo sapiens) (UniProt O94782); test: Inhibitors of USP1/UAF1: Pilot qHTS (AID 504865);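 also: rhodamine fluorescence freed from ubiquitin-rhodamine substrate followed over time; top concentration of the series differs between compounds; % is scaled to controls: 0 for no effect and ±100 for the full control effect; nearly all actives have a fitted effect of over 35% in size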
# Chain of Ubiquitin carboxyl-terminal hydrolase 1 (Homo sapiens) (O94782 whole entry, looked up): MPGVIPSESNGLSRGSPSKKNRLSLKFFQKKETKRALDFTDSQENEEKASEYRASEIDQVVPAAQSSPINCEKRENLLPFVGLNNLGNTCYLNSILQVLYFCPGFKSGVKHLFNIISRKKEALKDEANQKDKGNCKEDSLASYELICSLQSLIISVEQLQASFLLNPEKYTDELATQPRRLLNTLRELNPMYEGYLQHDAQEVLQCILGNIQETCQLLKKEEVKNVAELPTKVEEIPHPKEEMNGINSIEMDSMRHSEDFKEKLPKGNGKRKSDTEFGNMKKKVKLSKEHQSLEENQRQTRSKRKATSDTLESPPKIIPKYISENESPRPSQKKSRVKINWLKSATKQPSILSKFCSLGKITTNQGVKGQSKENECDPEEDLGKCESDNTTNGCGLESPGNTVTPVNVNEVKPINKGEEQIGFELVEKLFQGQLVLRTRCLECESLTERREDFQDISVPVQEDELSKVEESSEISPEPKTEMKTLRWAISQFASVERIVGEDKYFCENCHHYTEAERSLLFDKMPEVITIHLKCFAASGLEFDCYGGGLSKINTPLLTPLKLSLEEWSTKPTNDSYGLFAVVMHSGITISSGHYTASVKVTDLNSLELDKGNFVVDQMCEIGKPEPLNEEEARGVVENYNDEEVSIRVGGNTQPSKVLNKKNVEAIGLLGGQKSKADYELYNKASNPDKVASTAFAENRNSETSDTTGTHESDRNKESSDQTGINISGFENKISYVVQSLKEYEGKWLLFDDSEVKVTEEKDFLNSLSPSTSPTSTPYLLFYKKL
# Procedure, shortened: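 In 50mM HEPES pH 7.8 containing 0.5mM EDTA, 1mM TCEP, 0.1 mg/ml BSA and 0.01% Tween-20, 1nM USP1/UAF1 is exposed to compound for 15 min, then Ub-Rho (150nM final) is added and fluorescence is read over time.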
# [7] = biological target: Lysosomal acid glucosylceramidase (Homo sapiens) (UniProt P04062); test: Glucocerebrosidase-p2 (AID 348; in the data active = potency below about 10 µM; also: potency is read from the fitted curve at half-maximal effect); conditions: purified GBA, blue fluorogenic substrate, 40 min
# Chain of Lysosomal acid glucosylceramidase (Homo sapiens) (P04062 whole entry, looked up): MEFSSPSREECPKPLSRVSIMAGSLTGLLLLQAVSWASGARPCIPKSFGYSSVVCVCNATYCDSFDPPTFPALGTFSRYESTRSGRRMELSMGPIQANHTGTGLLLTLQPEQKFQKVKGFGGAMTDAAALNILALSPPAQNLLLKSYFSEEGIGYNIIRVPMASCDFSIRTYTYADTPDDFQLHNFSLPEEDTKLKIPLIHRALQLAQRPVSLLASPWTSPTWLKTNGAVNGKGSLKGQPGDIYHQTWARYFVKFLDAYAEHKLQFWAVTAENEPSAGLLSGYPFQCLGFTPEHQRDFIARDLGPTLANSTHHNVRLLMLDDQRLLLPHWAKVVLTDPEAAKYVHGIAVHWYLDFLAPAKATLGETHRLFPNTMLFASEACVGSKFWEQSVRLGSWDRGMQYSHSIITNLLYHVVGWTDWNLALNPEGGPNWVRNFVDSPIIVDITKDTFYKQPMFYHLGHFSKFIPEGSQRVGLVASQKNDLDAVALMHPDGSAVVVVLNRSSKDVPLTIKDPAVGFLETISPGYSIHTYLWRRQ
# Procedure, shortened: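 Normal human glucocerebrosidase (0.2 nM) with blue fluorogenic substrate (80 uM final) in citrate/phosphate pH 5.9 with 10mM sodium taurocholate, 0.01% tween-20; 40 min RT, NaOH/glycine stop; fluorescence Ex 365/Em 440; AC50 from a titration from 0.6 nM upwards.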
# [8] = AP1 Signaling Pathway (AID 357; active = well fitted curve in either direction with a large enough effect, not every such curve was filed as active;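 also: ME-180 reporter cells stimulated with EGF at its EC50 level; % is scaled to controls: 0 for no effect and ±100 for the full control effect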); conditions: ME-180 AP-1-bla reporter, EGF-induced, beta-lactamase ratio, 5 h; at 7.69 µM (top of the series) unless noted
# Procedure, shortened: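 Modulation of EGF-driven AP-1 transcription was assessed with a beta-lactamase reporter in ME-180 cells. Compound and EC50 EGF were co-incubated 5 hours at 37 °C before 2.5-hour CCF4 loading at room temperature and dual-emission reading.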
# [9] = biological target: Cytochrome P450 1A2 (Homo sapiens) (UniProt P05177); test: p450-cyp1a2 (AID 410; calls by dose curve; also: potency is read from the fitted curve at half-maximal effect)
# Chain of Cytochrome P450 1A2 (Homo sapiens) (P05177 whole entry, looked up): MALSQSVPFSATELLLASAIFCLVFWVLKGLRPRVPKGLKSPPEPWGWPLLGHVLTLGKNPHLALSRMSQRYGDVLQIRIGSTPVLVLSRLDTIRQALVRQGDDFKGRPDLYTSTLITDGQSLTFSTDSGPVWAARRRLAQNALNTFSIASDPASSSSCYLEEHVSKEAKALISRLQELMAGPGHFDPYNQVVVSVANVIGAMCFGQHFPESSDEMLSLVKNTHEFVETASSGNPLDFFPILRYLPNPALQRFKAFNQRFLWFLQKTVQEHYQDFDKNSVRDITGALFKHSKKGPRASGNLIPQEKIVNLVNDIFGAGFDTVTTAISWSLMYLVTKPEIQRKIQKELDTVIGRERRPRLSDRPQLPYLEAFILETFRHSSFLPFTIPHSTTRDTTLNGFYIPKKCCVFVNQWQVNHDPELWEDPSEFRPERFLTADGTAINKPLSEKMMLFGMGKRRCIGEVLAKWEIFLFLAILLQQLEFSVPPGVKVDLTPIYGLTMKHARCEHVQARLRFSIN
# Procedure, shortened: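 Luminescent demethylation readout: Luciferin-ME (100uM, equal to Km) turned over by 20nM CYP1A2 for 60 min at room temperature after NADPH regeneration addition, following 10 min compound preincubation. Normalization used 57 uM furafylline as full inhibition.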
# [10] = NFAT Signaling Pathway (AID 444; active = well fitted curve in either direction with a large enough effect, not every such curve was filed as active;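 also: carbachol stimulus at about its EC50 of 1 µM final; % is scaled to controls: 0 for no effect and ±100 for the full control effect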); conditions: Jurkat NFAT-bla M1, carbachol, beta-lactamase ratio, 5 h; at 7.69 µM (top of the series) unless noted
# Procedure, shortened: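 Jurkat cells with NFAT-driven β-lactamase reporter and co-expressed M1 receptor, stimulated with carbachol (final 1 uM, ~EC50), compound titration, 5 h at 37 °C. CCF4 loaded 1 h at RT; 460/530 nm ratio gave %activity and AC50.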
# [11] = Stat Signaling Pathway (AID 446; active = well fitted curve in either direction with a large enough effect, not every such curve was filed as active;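 also: ME-180 cervical cancer cells given 40 pM IL-6 alongside compound; SIE-controlled beta-lactamase reporter measured as 460/530 nm FRET emission ratio; % is scaled to controls: 0 for no effect and ±100 for the full control effect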); conditions: ME-180 SIE beta-lactamase reporter, IL-6 stimulated, 5 h; at 7.69 µM (top of the series) unless noted
# Procedure, shortened: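 Normalization used AC90 stimulation (300 pM IL-6) and AC90 inhibition (125 nM pan-JAK inhibitor at 40 pM IL-6). The underlying signal is SIE-driven beta-lactamase in ME-180 cells after 5 h IL-6 exposure with compound.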
# [12] = biological target: Glucocorticoid receptor (Homo sapiens) (UniProt P04150); test: GR-GFP Redistribution (AID 450;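 active = compounds whose dose series gives a full or clear partial fitted curve of increased nuclear translocation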; also: potency is read from the fitted curve at half-maximal effect); conditions: U2OS GR-GFP nuclear translocation, laser cytometry, 2 h
# Chain of Glucocorticoid receptor (Homo sapiens) (P04150 whole entry, looked up, the tested form may be a part): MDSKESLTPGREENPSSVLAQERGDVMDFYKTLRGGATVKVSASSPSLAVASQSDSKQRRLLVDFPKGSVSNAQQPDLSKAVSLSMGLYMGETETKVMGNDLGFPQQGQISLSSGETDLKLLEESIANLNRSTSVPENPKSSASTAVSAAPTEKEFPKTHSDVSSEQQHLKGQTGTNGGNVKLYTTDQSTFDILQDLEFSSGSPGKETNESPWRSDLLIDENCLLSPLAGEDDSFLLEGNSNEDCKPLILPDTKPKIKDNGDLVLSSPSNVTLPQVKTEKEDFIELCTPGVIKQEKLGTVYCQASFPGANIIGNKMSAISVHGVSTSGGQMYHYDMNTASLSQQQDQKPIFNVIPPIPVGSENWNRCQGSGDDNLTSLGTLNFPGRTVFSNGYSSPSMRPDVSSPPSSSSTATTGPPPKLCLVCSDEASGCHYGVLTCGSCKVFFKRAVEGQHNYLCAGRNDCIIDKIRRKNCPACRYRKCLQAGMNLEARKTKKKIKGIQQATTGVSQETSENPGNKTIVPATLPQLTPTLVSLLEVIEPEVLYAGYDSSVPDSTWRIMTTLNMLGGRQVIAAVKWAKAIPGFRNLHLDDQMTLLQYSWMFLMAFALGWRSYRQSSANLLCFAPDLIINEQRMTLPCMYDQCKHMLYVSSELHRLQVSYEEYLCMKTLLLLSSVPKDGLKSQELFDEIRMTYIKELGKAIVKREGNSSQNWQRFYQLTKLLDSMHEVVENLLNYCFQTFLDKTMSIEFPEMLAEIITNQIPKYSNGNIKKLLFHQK
# [13] = biological target: Glucocorticoid receptor (Homo sapiens) (UniProt P04150); test: GR-EFC Redistribution (AID 451; calls by dose curve; also: potency is read from the fitted curve at half-maximal effect); conditions: CHO-K1 GR-EFC translocation, beta-gal luminescence, 2 h
# Procedure, shortened: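 CHO-K1 cells expressing nuclear EA and GR-ED fragments of b-gal; compounds titrated up to 46 uM final, 2 h at 37 C. GR nuclear translocation read as complemented b-gal luminescence after 1 h RT detection.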
# [14] = biological target: Mitogen-activated protein kinase 10 (Mus musculus) (UniProt Q61831); test: JNK3 AlphaScreen Assay (AID 530; active = well fitted curve in either direction with a large enough effect, not every such curve was filed as active;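 also: kinase came from lysate of stimulated human HepG2 cells; signal reports phosphorylation of biotinylated GST-cJun 1-79 at Ser73 with 10 µM ATP; % is scaled to controls: 0 for no effect and ±100 for the full control effect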)
# Procedure, shortened: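 Activity was read by AlphaScreen after JNK3-containing HepG2 lysate (cytokine pre-activated) phosphorylated biotinylated GST-cJun with 10 uM ATP at room temperature. Phospho-Ser73 cJun antibody with Protein-A acceptor beads provided detection.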
# [15] = biological target: 3',5'-cyclic-AMP phosphodiesterase 4B (Homo sapiens) (UniProt Q07343); test: qHTS Assay for Inhibitors of PDE-IV (AID 607; active = well fitted activation curve with a large enough effect in the main read-out, with a control signal flat, not every such curve was filed as active; also: % of control where 0% means no effect)
# Chain of 3',5'-cyclic-AMP phosphodiesterase 4B (Homo sapiens) (Q07343 whole entry, looked up): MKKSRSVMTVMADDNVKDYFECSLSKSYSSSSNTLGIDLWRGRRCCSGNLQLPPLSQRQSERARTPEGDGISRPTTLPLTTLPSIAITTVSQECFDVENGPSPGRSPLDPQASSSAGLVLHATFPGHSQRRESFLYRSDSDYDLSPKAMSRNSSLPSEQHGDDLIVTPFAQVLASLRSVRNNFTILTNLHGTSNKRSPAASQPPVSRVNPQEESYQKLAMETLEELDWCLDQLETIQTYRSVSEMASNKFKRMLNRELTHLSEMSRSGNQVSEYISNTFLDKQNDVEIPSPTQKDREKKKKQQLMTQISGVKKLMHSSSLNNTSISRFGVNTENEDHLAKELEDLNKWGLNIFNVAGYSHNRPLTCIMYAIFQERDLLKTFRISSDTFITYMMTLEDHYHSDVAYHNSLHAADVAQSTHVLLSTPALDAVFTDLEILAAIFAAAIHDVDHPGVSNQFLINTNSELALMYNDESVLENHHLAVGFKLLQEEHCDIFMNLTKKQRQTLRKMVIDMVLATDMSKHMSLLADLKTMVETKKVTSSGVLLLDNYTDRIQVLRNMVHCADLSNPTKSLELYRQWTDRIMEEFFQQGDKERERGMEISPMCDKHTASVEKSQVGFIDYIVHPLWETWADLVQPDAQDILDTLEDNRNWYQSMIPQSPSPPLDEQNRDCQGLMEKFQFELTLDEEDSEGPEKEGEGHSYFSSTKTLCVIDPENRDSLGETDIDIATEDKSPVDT
# Procedure, shortened: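 HEK293 ACTOne cells with CNG channel (1000/well), endogenous PDE4; membrane potential dye, compounds up to 22.9 uM final. Fluorescence Ex 535/Em 590; RO 20-1724 (100 uM final) as reference.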
# [16] = qHTS Assay for Identification of Small Molecule Agonists for Hypoxia Response Element Signaling Pathway (AID 914; active = well fitted activation curve with a large enough effect in the signal ratio, with a control signal flat, not every such curve was filed as active; the % refers to the signal ratio; also: % of control where 0% means no effect); conditions: ME-180 (cervical carcinoma) HRE-bla reporter, beta-lactamase ratio, CoCl2, 17 h; activation: stronger effect = higher value
# Procedure, shortened: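 HRE-bla ME-180 assay for agonist-like enhancement of an EC50 CoCl2 stimulus: 17 h at 37 degrees Celsius, CCF4 for 2.5 h, ratiometric 460/530 nm signal converted to %Activity and fitted to AC50.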
# [17] = biological target: Dual specificity protein kinase CLK4 (Homo sapiens) (UniProt Q9HAZ1); test: qHTS Assay for Inhibitors of CDC-like Kinase 4 (Kinase-Glo Assay) (AID 1770); also: % is scaled to controls: 0 for no effect and ±100 for the full control effect; nearly all actives have a fitted effect of over 65% in size
# Chain of Dual specificity protein kinase CLK4 (Homo sapiens) (Q9HAZ1 whole entry, looked up): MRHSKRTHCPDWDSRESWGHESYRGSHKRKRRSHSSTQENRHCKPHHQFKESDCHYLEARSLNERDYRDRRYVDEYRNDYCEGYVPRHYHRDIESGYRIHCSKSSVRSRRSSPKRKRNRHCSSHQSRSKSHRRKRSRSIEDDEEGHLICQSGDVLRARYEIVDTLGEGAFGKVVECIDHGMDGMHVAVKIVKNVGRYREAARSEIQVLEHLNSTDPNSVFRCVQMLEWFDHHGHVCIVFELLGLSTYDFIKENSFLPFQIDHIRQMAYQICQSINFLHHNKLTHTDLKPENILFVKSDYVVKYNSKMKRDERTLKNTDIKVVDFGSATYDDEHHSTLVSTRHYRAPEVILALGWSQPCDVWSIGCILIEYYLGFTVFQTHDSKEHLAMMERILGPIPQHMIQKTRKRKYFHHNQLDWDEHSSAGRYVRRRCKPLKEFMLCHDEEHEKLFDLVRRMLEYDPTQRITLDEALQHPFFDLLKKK
# Procedure, shortened: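 Substrate mix (RS peptide 100 uM, ATP 1 uM) dispensed, compound pinned in, then Clk4 added to 25 nM final. Incubated 4.5 h at RT; Kinase-Glo reagent added, luminescence read after 5 min.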
# [18] = biological target: Dual specificity protein kinase CLK4 (Homo sapiens) (UniProt Q9HAZ1); test: qHTS Assay for Inhibitors of CDC-like Kinase 4 (ADP-Glo Assay) (AID 1771); also: % is scaled to controls: 0 for no effect and ±100 for the full control effect; nearly all actives have a fitted effect of over 70% in size
# Procedure, shortened: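 ADP production was read by ADP-Glo luminescence after residual ATP depletion, following 1 h room-temperature reaction of 25 nM Clk4, 1 uM ATP and 100 uM RS peptide with MgCl2, EGTA, DTT and Triton X-100.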
# [19] = biological target: Dual specificity protein kinase CLK4 (Homo sapiens) (UniProt Q9HAZ1); test: qHTS Assay for Inhibitors of CDC-like Kinase 4 (ADP-FP Assay) (AID 1795);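 also: recombinant human CLK4 phosphorylating RS repeat peptide at 1 µM ATP; % is scaled to controls: 0 for no effect and ±100 for the full control effect; nearly all actives have a fitted effect of over 60% in size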
# Procedure, shortened: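 Clk4 6.25 nM; RS peptide 100 uM; ATP 1 uM; 25 mM Tris pH 7.5, 10 mM MgCl2; 1 h reaction. ADP detected via antibody/orange tracer FP displacement; TG003 positive control.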
# [20] = measured here: cell count channel max response
# [21] = measured here: lipid channel max response
compound,measurement,setting,value
COC(=O)CC1C2(C)CC34OC5(C)O[C@@]6(C7/C(=C(/OC)C(C)C)C(=O)OC(c8ccoc8)[C@@]7(C)C(OC(=O)C(C)C)C(OC)[C@]6(O5)[C@@]13C)C(OC)[C@]4(OC)C2OC(C)=O (stereo not given in full),Potency,[1],2.51 µM (active)
same,Potency,[2],inactive
same,Potency,[3],inactive
same,outcome,[4],inactive
same,"activity change, negative = inhibition",[5],-17.5% (inactive)
same,max response,[5]; [20],1.3%
same,max response,[5]; [21],-14.4%
COc1ccc(-c2cc(=O)c3c(OC)c(OC)c(OC)c(OC)c3o2)cc1OC,Potency,[1],25.1 µM (active)
same,Potency,[2],inactive
same,Potency,[3],inactive
same,outcome,[4],inactive
same,"activity change, negative = inhibition",[5],-10.1% (inactive)
same,max response,[5]; [20],-11.8%
same,max response,[5]; [21],-19.5%
same,Potency,[6],inactive
CCCC1O[C@@H]2C[C@H]3[C@@H]4CCC5=CC(=O)C=C[C@]5(C)C4[C@@H](O)C[C@]3(C)[C@]2(C(=O)CO)O1 (stereo not given in full),"activity change, negative = inhibition",[5],0.423% (inactive)
same,max response,[5]; [20],-19.9%
same,max response,[5]; [21],-19.5%
COc1cccc(Cn2c(=O)c(CCc3ccccc3)nc3cnc(N4CCNCC4)nc32)c1,Potency,[7],> 11.4 µM (inactive)
same,"activity change, negative = inhibition",[8],4.19% (inactive)
same,Potency,[9],12.6 µM (active)
same,"activity change, negative = inhibition",[10],19.7% (inactive)
same,"activity, negative = inhibition",[11],-8.25% (inactive)
same,Potency,[12],> 9.22 µM (inactive)
same,Potency,[13],> 46 µM (inactive)
same,Potency,[14],inactive
same,Potency,[15],inactive
same,Potency,[2],inactive
same,activation,[16],8.93% (inactive)
same,"activity change, negative = inhibition",[5],3.32% (inactive)
same,max response,[5]; [20],9.35%
same,max response,[5]; [21],12.1%
same,Potency,[17],inactive
same,Potency,[18],inactive
same,Potency,[19],inactive
same,Potency,[6],inactive
Cc1cccc2c3c(ccc12)C1=C(C(=O)C3=O)C(C)CO1 (stereo not given),Potency,[3],inactive
same,outcome,[4],inactive
same,"activity change, negative = inhibition",[5],8.95% (inactive)
same,max response,[5]; [20],9.52%
same,max response,[5]; [21],20.4%
COc1ccccc1CNc1ncncc1-c1ccccc1OC,Potency,[7],> 11.4 µM (inactive)
same,"activity change, negative = inhibition",[8],-8.41% (inactive)
same,"activity change, negative = inhibition",[10],-16.1% (inactive)
same,"activity, negative = inhibition",[11],-9.32% (inactive)
same,Potency,[12],> 46 µM (inactive)
same,Potency,[13],> 46 µM (inactive)
same,Potency,[14],inactive
same,Potency,[1],0.199 µM (active)
same,Potency,[2],inactive
same,"activity change, negative = inhibition",[5],6.17% (inactive)
same,max response,[5]; [20],3.98%
same,max response,[5]; [21],9.74%
same,Potency,[6],inactive
CN1CCN(c2ncc3nc(-c4ccc(F)cc4)c(=O)n(C4CC4)c3n2)CC1,Potency,[7],> 11.4 µM (inactive)
same,"activity change, negative = inhibition",[8],9.67% (inactive)
same,Potency,[9],12.6 µM (active)
same,"activity change, negative = inhibition",[10],24.4% (inactive)
same,"activity, negative = inhibition",[11],18.6% (inactive)
same,Potency,[12],> 9.22 µM (inactive)
same,Potency,[13],> 46 µM (inactive)
same,Potency,[14],inactive
same,Potency,[15],inactive
same,Potency,[1],inactive
same,"activity change, negative = inhibition",[5],-0.731% (inactive)
same,max response,[5]; [20],7.24%
same,max response,[5]; [21],4.22%
same,Potency,[17],inactive
same,Potency,[18],inactive
same,Potency,[19],inactive
same,Potency,[6],inactive
COc1ccc2c(c1)OCC(Cc1ccc(OC)c(OC(C)=O)c1)C2=O (stereo not given),Potency,[2],inactive
same,Potency,[3],inactive
same,outcome,[4],inactive
same,"activity change, negative = inhibition",[5],2.81% (inactive)
same,max response,[5]; [20],1.86%
same,max response,[5]; [21],-2.44%
Nc1ncnc2c1nc(Br)n2C1O[C@H]2COP(=O)(O)O[C@@H]2C1O (stereo not given in full),"activity change, negative = inhibition",[5],0.429% (inactive)
same,max response,[5]; [20],27.3%
same,max response,[5]; [21],29.9%
